Assay [1] can be described thus: qHTS assay to identify small molecule agonists of the TGF-beta/Smad signaling pathway (AID 1346859; active = well fitted activation curve with a large enough effect in the signal ratio in the repeat runs, not every such curve was filed as active; the % refers to the signal ratio; note: series mostly up to about 77 µM). In short, it runs like this: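 Read-out: fluorescence at 460 and 530 nm (405 nm excitation) after a 2 hr room-temperature incubation with beta-lactamase FRET substrate. SBE-bla HEK 293T cells had been treated with test compounds for 5 hr at 37 C.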
Assay [2] deals with Thyrotropin-releasing hormone receptor (Homo sapiens) (UniProt P34981). In words: qHTS assay to identify small molecule antagonists of the thyrotropin-releasing hormone receptor (TRHR) signaling pathway (AID 1346877; active = well fitted inhibition curve with a large enough effect in the repeat runs, not every such curve was filed as active; note: series mostly up to about 51 µM). The method in brief:
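Antagonist mode: after a 5 min room-temperature compound exposure, cells were stimulated with 1 nM (final) TRH. Dye-loaded TRHR-HEK293 cells were used, and calcium-dependent fluorescence was followed for 3 min, with 15-point titrations run in triplicate.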
Background: In qHTS, concentration-response curves come from the screen itself.

Assay [3] has the same target. In words: qHTS assay to identify small molecule agonists of the thyrotropin-releasing hormone receptor (TRHR) signaling pathway (AID 1346891; calls by dose curve;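 note: HEK293 cells expressing TRHR with calcium dye readout; series mostly up to about 58 µM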). In short, it runs like this: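 HEK293/TRHR cells, 1500 per well, 18 h 37 °C; Ca dye 2 h 37 °C; pin-tool compound addition (agonist mode); kinetic fluorescence 3 min, 1 s reads; 15 concentrations, triplicate.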
Assay [4] in a line: Human pregnane X receptor (PXR) small molecule agonists, qHTS cell viability counter screen (AID 1346977). Note: nearly all actives have a fitted effect of over 50% in size. In short, it runs like this:
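Fluorescence read-out (CellTiter-Fluor) of viability in PXR-Luc HepG2 cells, multiplexed with the luciferase agonist read. Compounds in DMSO added after 5hr plating; 24hr total exposure at 37C, 5% CO2.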

A short description of assay [5]: Caspase-3/7 induction in HepG2 cells by small molecules, qHTS assay (AID 1346978). Note: nearly all actives have a fitted effect of over 15% in size. The method in brief: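 Wild-type HepG2 cells (2,000/well) were settled 5 h at 37 C, 5% CO2, then exposed to compounds in DMSO for 17 h. Caspase-3/7 activity was read by luminescence 30 min after adding Caspase-Glo 3/7 reagent at room temperature.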
Assay [6] is described as follows: Caspase-3/7 induction in CHO-K1 cells by small molecules, qHTS assay (AID 1346980). Note: nearly all actives have a fitted effect of over 15% in size. The method in brief: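 Wild-type cells were seeded at 1,500 per well and settled 5 hr at 37 C, 5% CO2, then exposed to DMSO-dissolved compounds for 17 hr. Caspase-Glo 3/7 reagent was added, and luminescence was read after 30min at room temperature.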
A short description of assay [7]: Caspase-3/7 induction in HepG2 cells by small molecules, qHTS cell viability counter screen (AID 1346981). Note: series mostly up to about 92 µM; nearly all actives have a fitted effect of over 30% in size. The method in brief: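 CellTiter-Fluor fluorescence measured viability in the same wells used for Caspase-Glo 3/7. HepG2 (wild type) at 2,000 cells/well were pre-incubated 5 hr, dosed, and given reagent at 16 hr, with 1 hr further at 37C.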
For assay [8], the target named is Cytochrome P450 2D6 (Homo sapiens) (UniProt P10635). Put plainly: Cytochrome P450 Family 2 Subfamily D Member 6 (CYP2D6) small molecule antagonists: luciferase reporter qHTS assay (AID 1671196). For activity change, negative = inhibition: series mostly up to about 120 µM. Note: nearly all actives have a fitted effect of over 50% in size. Note: potency is the fitted concentration of half-maximal effect. In short, it runs like this:
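CYP2D6 activity was followed as luminescence from its luciferin product after a 1 h NADPH-driven reaction at room temperature. Enzyme-substrate mix and compound were pre-incubated for 10 min, and the signal was read 20 min after adding detection reagent.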
Background: Reporter assays use an easily measured gene product as a stand-in for the process of interest.

The target in assay [9] is Cytochrome P450 2C19 (Homo sapiens) (UniProt P33261). Put plainly: Cytochrome P450 Family 2 Subfamily C Member 19 (CYP2C19) small molecule antagonists: luciferase reporter qHTS assay (AID 1671197). For activity change, negative = inhibition: series mostly up to about 120 µM. Note: nearly all actives have a fitted effect of over 65% in size. Note: potency is the fitted concentration of half-maximal effect. In short, it runs like this: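 P450-Glo CYP2C19 system: enzyme-substrate mix with compound 10 min at room temperature, then NADPH regeneration solution, 1 h at 37C. Proluciferin-to-luciferin conversion detected by luminescence after 20 min with detection reagent; ketoconazole as positive control.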
Sequence of Cytochrome P450 2C19 (Homo sapiens) (P33261 whole entry, looked up): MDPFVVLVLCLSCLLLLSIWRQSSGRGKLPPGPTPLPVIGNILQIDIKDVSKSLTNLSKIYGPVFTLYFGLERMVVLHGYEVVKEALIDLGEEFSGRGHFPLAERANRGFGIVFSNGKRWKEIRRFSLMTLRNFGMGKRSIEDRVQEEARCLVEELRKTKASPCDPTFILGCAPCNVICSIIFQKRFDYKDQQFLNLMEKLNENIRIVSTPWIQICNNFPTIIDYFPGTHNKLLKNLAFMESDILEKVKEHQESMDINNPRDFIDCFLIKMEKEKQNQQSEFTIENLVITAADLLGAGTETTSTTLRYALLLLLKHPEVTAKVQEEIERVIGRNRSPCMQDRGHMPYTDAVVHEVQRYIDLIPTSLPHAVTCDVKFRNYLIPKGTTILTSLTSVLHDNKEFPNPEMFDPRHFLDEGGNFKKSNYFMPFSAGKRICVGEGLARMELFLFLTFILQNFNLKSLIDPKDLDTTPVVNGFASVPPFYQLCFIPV

Assay [10] concerns the target Cytochrome P450 2C9 (Homo sapiens) (UniProt P11712). Put plainly: Cytochrome P450 Family 2 Subfamily C Member 9 (CYP2C9) small molecule antagonists: luciferase reporter qHTS assay (AID 1671198). For activity change, negative = inhibition: series mostly up to about 120 µM. Note: nearly all actives have a fitted effect of over 50% in size. Note: potency is the fitted concentration of half-maximal effect. The method in brief:
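CYP2C9 activity was measured with a P450-Glo proluciferin substrate. Enzyme–substrate mix was held with compound for 10 min at room temperature, then NADPH regeneration solution was added for 1 h at 37C. Luciferin product was read as luminescence.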

Assay [11] deals with Cytochrome P450 1A2 (Homo sapiens) (UniProt P05177). In words: Cytochrome P450 Family 1 Subfamily A Member 2 (CYP1A2) small molecule antagonists: luciferase reporter qHTS assay (AID 1671199). For activity change, negative = inhibition: series mostly up to about 120 µM. Note: nearly all actives have a fitted effect of over 50% in size. Note: potency is the fitted concentration of half-maximal effect. The method in brief: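 Luminescence from luciferin formed by CYP1A2 from a proluciferin substrate, read 20 min after detection reagent. Compound was pre-incubated 10 min with enzyme-substrate, and reaction started with NADPH regeneration solution for 1 h at room temperature; furafylline control.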
Sequence of Cytochrome P450 1A2 (Homo sapiens) (P05177 whole entry, looked up): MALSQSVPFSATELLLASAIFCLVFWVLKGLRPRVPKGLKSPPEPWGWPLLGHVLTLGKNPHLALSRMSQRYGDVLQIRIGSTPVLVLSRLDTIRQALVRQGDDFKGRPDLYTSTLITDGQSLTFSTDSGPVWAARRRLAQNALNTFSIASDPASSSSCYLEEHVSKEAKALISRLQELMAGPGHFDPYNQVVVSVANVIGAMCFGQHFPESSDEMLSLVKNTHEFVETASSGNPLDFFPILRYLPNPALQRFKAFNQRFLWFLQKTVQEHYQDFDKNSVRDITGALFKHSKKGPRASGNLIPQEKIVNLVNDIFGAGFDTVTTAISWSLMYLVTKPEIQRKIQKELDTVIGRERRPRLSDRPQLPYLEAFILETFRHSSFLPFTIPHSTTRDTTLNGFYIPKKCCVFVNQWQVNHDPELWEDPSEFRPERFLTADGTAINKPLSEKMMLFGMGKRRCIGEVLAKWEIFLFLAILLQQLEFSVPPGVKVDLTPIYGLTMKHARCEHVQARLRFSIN

Assay [12] addresses Voltage-gated inwardly rectifying potassium channel KCNH2 (Homo sapiens) (UniProt Q12809). Put plainly: Human Ether-a-go-go-Related Gene (hERG) channel small molecule antagonists: fluorescence cell-based qHTS assay (AID 1671200). The method in brief:
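Read-out: thallium influx as a surrogate for potassium, tracked as fluorescence (480 nm ex/540 nm em) every second for 2 min after Stimulus Buffer addition in dye-loaded hERG-U2OS cells.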

Assay [13] deals with Cytochrome P450 3A4 (Homo sapiens) (UniProt P08684). In words: Cytochrome P450 Family 3 Subfamily A Member 4 (CYP3A4) small molecule antagonists: luciferase reporter qHTS assay (AID 1671201). For activity change, negative = inhibition: series mostly up to about 120 µM. Note: nearly all actives have a fitted effect of over 50% in size. Note: potency is the fitted concentration of half-maximal effect. The method in brief: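 Luminescent readout (RLU) proportional to CYP3A4 activity, from luciferin generated off a proluciferin substrate. Enzyme–substrate mix plus compound 10 min at room temp, NADPH regeneration 1 h, detection reagent 20 min.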
Sequence of Cytochrome P450 3A4 (Homo sapiens) (P08684 whole entry, looked up): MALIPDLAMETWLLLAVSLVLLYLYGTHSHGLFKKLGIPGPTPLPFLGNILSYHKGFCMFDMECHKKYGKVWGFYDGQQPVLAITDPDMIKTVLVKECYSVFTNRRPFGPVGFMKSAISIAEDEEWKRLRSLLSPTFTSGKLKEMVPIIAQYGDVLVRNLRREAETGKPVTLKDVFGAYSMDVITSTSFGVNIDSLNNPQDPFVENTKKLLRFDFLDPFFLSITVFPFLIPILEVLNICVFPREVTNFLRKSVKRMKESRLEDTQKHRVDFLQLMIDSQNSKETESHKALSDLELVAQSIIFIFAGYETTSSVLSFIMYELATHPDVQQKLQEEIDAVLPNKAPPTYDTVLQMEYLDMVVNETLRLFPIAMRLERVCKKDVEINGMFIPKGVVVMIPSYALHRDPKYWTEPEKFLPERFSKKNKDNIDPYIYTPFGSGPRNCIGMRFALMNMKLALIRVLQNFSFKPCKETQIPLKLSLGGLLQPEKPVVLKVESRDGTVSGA

The nature of assay [14]: Caspase-3/7 induction in CHO-K1 cells by small molecules, qHTS cell viability counter screen (AID 1346979). Note: nearly all actives have a fitted effect of over 35% in size. In short, it runs like this: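 CHO-K1 wt, 1,500 cells/well; 5hr pre-incubation 37C/5% CO2; compound pin transfer (DMSO); 16hr exposure; CellTiter-Fluor added, 1hr, fluorescence read.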
For assay [15], the target named is Nuclear receptor subfamily 1 group I member 2 (Homo sapiens) (UniProt O75469). In words: Human pregnane X receptor (PXR) small molecule agonists, qHTS assay (AID 1346982). Note: nearly all actives have a fitted effect of over 35% in size. In short, it runs like this:
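Agonist mode: luminescence from ONE-Glo after 24 h compound exposure at 37C in HepG2 cells carrying hPXR-responsive CYP3A4 luciferase, plated in charcoal-stripped serum medium 5 h beforehand.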

Assay [16] concerns the target Nuclear receptor subfamily 1 group I member 2 (Rattus norvegicus) (UniProt Q9R1A7). In words: Rat pregnane X receptor (rPXR) activation by small molecules, qHTS assay (AID 1346983). Note: nearly all actives have a fitted effect of over 20% in size. As to conditions: rPXR luciferase reporter cells, One-Glo luminescence, 24 h; max activation: hits give high values. The method in brief:
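Cell-based rPXR luciferase reporter assay, 2,000 cells per well, rested 5hr at 37 C before compound addition in DMSO, then 24 hr at 37 C. One-Glo reagent was added and luminescence read after 30 min at room temperature.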

Unmarked numbers belong to inactive results. Inconclusive results are not listed. The source made the active and inactive calls. Unless noted, calls come from the whole dose curve; as a rule, active = well fitted curve in the direction sought with a large enough effect in the repeat runs; inconclusive = weak or mixed curves; inactive = no such curve, though single readings can be large; an effect the other way counts as inactive or inconclusive.
% is set by controls: 0 for no effect and ±100 for the full control effect.

Sequence of Cytochrome P450 2D6 (Homo sapiens) (P10635 whole entry, looked up): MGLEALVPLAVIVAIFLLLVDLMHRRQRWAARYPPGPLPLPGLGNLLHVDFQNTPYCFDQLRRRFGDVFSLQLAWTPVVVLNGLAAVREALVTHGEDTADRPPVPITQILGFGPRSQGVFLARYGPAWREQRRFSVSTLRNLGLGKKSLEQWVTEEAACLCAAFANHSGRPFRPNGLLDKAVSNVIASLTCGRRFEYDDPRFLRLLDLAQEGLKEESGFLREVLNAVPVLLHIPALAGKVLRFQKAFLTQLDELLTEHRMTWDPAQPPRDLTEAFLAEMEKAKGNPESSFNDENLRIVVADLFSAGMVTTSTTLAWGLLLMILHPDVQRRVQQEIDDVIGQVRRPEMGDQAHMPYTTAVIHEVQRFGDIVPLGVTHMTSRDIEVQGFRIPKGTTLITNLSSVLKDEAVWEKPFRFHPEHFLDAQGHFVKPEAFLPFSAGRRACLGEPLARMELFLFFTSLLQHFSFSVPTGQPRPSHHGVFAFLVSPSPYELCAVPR
Sequence of Voltage-gated inwardly rectifying potassium channel KCNH2 (Homo sapiens) (Q12809 whole entry, looked up): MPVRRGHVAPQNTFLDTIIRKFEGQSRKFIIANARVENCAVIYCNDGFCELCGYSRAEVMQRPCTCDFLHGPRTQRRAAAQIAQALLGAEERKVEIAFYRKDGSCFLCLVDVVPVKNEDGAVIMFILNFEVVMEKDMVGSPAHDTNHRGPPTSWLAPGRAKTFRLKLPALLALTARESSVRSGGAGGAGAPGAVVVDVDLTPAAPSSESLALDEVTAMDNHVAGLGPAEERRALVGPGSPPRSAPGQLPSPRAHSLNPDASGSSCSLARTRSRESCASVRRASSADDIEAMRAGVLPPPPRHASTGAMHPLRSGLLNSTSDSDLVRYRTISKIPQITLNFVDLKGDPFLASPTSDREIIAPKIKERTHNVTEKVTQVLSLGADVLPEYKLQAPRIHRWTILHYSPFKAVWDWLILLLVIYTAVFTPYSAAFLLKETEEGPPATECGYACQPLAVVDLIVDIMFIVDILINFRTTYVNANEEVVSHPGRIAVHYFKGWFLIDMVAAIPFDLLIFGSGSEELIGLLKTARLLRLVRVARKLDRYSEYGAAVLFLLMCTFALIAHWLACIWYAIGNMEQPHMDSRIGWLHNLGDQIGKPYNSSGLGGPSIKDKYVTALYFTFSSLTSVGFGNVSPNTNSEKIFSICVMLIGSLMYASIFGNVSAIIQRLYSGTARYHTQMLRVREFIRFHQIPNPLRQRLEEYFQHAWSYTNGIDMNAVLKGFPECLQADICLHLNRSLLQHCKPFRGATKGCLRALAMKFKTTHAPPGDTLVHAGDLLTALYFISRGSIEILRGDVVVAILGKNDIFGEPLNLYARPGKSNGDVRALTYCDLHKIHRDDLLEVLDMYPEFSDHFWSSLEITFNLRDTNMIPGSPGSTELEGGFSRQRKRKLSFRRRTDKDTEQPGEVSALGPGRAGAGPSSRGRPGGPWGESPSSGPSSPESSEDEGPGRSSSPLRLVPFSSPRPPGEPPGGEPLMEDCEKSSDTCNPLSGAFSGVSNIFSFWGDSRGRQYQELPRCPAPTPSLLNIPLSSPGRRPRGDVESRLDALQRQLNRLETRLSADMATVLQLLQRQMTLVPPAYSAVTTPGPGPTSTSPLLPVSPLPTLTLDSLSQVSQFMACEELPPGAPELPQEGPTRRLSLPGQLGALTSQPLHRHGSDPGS
Sequence of Cytochrome P450 2C9 (Homo sapiens) (P11712 whole entry, looked up): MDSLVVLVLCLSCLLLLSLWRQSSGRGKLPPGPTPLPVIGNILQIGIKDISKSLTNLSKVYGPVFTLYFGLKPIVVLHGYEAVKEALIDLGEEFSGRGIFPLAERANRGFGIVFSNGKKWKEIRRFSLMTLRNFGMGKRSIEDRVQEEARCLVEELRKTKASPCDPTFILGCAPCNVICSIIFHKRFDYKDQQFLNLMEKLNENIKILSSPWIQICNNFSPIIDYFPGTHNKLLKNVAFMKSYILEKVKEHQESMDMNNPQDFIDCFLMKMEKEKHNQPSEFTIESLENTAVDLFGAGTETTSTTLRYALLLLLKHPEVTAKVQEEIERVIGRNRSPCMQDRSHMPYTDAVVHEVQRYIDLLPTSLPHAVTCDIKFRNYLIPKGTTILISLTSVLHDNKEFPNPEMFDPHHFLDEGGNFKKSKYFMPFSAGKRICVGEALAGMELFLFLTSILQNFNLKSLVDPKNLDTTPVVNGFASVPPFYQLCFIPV
Sequence of Thyrotropin-releasing hormone receptor (Homo sapiens) (P34981 whole entry, looked up): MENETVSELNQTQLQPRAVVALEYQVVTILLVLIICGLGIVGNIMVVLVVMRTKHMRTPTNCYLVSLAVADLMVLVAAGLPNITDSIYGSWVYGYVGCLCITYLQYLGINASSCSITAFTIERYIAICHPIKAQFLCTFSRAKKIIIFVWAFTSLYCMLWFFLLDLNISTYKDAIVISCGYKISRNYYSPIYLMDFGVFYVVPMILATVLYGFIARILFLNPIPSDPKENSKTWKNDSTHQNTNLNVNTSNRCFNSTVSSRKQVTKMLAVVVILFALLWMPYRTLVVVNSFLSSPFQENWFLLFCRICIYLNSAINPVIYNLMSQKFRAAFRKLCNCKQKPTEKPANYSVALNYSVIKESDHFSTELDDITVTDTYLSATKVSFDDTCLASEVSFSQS
Sequence of Nuclear receptor subfamily 1 group I member 2 (Homo sapiens) (O75469 whole entry, looked up): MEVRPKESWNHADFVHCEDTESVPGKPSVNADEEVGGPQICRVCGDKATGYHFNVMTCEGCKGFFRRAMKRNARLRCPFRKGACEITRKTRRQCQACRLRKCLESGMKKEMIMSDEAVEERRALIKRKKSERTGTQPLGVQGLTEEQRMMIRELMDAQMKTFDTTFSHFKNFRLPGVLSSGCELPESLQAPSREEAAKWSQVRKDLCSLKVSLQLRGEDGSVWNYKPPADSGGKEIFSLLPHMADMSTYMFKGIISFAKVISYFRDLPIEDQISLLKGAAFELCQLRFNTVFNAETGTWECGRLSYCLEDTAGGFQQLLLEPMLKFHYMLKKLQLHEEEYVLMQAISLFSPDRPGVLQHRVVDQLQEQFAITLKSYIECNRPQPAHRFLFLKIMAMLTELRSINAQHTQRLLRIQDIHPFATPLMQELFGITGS
Sequence of Nuclear receptor subfamily 1 group I member 2 (Rattus norvegicus) (Q9R1A7 whole entry, looked up): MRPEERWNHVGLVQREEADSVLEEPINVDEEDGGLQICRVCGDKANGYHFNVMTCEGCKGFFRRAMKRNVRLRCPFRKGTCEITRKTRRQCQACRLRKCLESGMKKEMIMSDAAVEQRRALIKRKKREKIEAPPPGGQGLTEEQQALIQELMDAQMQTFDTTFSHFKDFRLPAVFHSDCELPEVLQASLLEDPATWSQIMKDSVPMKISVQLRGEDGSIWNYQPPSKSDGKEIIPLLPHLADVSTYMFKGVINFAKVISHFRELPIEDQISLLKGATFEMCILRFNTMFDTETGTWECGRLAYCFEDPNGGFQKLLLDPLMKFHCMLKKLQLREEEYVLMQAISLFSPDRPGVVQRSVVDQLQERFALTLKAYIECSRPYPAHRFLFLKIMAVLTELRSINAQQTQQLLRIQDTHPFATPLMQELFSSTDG

With `CCCc1ncc(C(=O)O)s1`, the compound was called inactive in assay [1], in assay [2], in assay [4], in assay [5], in assay [6] and in assay [7]. Further, the Potency result in assay [3], in assay [8], in assay [9], in [10], in [11] and in assay [12] was “inactive” in each case. Besides, the Potency entry in [13] was “inactive”.

As for `CCCCOCCCC`, the outcome in assay [1], in assay [2], in assay [4], in [5] and in assay [7] was inactive. Moreover, the Potency result in assay [3], in [14], in assay [9], in assay [10] and in [12] was “inactive” in each case.

On to `CC[N+](C)(CC)CC`, for which the call in assay [1], in assay [2], in assay [4], in assay [5], in [6] and in assay [7] was inactive. The Potency result in [3], in [15], in assay [9], in assay [10], in assay [11] and in [12] was “inactive” in each case. In [13], the Potency result is “inactive”.

Turning to `N#Cc1ccccc1C#N`, the compound was called inactive in [1], in assay [2], in [4], in [5] and in [6]. Moreover, the Potency entry in assay [3], in [14], in assay [8], in assay [9], in assay [10] and in assay [12] was “inactive” in each case. The Potency result in assay [13] is “inactive”.

For the compound `NNC(=O)CCCCC(=O)NN`, the compound was classed as inactive in assay [1], in assay [2], in [4], in assay [5], in [6] and in [7]. Also, the Potency result in assay [3], in assay [15] and in [12] was “inactive” each time. In addition, the values for the Potency in assay [11] and in assay [13] were 31.7 µM (active) and 11.2 µM (active), respectively.

`CCCCCC(CC)OC(=O)CCCOc1ccc(Cl)cc1Cl` (stereo not given): the compound was classed as inactive in [1], in assay [2], in assay [4] and in [5]. Besides, the Potency result in assay [3], in assay [14], in assay [15], in assay [8], in assay [12] and in assay [13] was “inactive” each time. The results for the Potency in assay [9], in [10] and in [11] were 35.5 µM (active), 28.2 µM (active) and 35.5 µM (active), respectively.

Take `CCOC(=O)CC(C(C)=O)C(C)=O`: the result in assay [1], in [2], in [4], in assay [5] and in [7] was inactive. The Potency entry in assay [3], in assay [14], in [15], in assay [8], in assay [9] and in [10] was “inactive” in each case. Also, the Potency entry in assay [11] and in assay [12] was “inactive” in each case.

Regarding `C=CCCCCCCCCCCCCCC`, the activation in assay [1] is 0.917% [at 15.8 µM]; in assay [3] it was -0.0775% [at 11.8 µM]; in [15] it was 1.1% [at 19 µM]. Further, the activity, negative = inhibition in assay [2] was 2.16% [at 10.5 µM]. Besides, the activity change, negative = cytotoxicity was 1.28% [at 19 µM] in assay [4] and 5.54% [at 19 µM] in [14]. Besides, the caspase activation in [5] is 1.32% [at 19 µM]. For the same compound, in assay [9], the Potency is 18.6 µM (active). The activity change, negative = inhibition was -3.74% [at 23.6 µM] in assay [10], 4.07% [at 15.8 µM] in assay [12] and -5.46% [at 23.6 µM] in assay [13].

As to `O=C(O)Cc1ccccc1Oc1ccc(Cl)cc1Cl`, the result in assay [1], in [2], in [4], in assay [5] and in [7] was inactive. For the same compound, the Potency entry in assay [3], in assay [14], in [9] and in assay [11] was “inactive” throughout. Further, the Potency in [10] was 38.9 µM (active).

On to `COC(=O)C(c1ccccc1Cl)N1CCc2sccc2C1` (stereo not given), for which the result in [1], in assay [2], in assay [4], in [5] and in assay [7] was inactive. The Potency entry in assay [3], in assay [14] and in assay [12] was “inactive” in each case. Further, the Potency was 17.4 µM (active) in assay [8], 0.871 µM (active) in assay [9], 17.4 µM (active) in [10] and 15.5 µM (active) in [11].

For `NC(=O)CC[C@@H](N)C(=O)O`, the call in [1], in assay [2], in assay [4], in assay [5] and in assay [7] was inactive. The Potency entry in assay [3], in [14] and in assay [12] was “inactive” throughout. The max activation in assay [16] was 0.0386%.

Take `CCCCCCCC(=O)N(C)C`: the outcome in [1], in assay [2], in [4], in [5] and in [6] was inactive. The Potency result in assay [3], in assay [14], in [8], in assay [9], in [10] and in assay [11] was “inactive” throughout. In addition, the Potency entry in [12] and in assay [13] was “inactive” throughout.
